As usually defined, the inhibition is the relative decrease from the control value, in per cent.

The values that follow come from PubChem BioAssay AID651636 (Sanford-Burnham Center for Chemical Genomics, 2012).

In all, about 360,000 compounds went through this assay and about 3,000 (0.83%) were called active. The sample as a whole holds a higher share of actives than the screen did. A number with no mark means an inactive call. No stated cut-off is given here; in the data, active means inhibition above about 38%; inactive means the rest.

The experiment deals with G-protein coupled receptor 183 (Homo sapiens) (UniProt P32249). Nature of the experiment: blockers of oxysterol-driven EBI2 arrestin signaling – cell-based, luminescence, 7a,25-OHC stimulation, uHTS, primary screen (AID 651636).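 Further: enzyme fragment complementation signal reports receptor beta-arrestin coupling in cells; 0% = agonist plus DMSO wells and 100% = wells without agonist.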 To be noted: EBI2 beta-arrestin recruitment, 7a,25-OHC stimulated, at 5 µM, stronger effect = higher value.
Sequence of G-protein coupled receptor 183 (Homo sapiens) (P32249 whole entry, looked up, the tested form may be a part): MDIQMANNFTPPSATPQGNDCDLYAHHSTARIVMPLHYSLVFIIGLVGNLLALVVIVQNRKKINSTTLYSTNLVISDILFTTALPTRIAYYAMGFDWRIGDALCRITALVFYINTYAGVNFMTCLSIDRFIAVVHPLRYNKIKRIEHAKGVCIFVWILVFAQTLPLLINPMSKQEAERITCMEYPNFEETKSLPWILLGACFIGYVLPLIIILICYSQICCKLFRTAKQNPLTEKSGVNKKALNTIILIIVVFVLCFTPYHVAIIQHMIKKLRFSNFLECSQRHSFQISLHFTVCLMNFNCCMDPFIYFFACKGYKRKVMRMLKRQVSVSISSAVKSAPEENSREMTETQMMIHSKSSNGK
Regarding `N=C1C(=O)OCC1c1ccccc1NC(=O)CN1CCCCC1` (stereo unspecified), the inhibition was -2.7%.

Regarding `CCC1([N+](=O)[O-])COC(c2ccc(C(C)C)cc2)OC1` (stereo unspecified), the inhibition is -3.46%.

For `CCCOC(=O)c1c(NC(=O)c2cnn3c2NC(c2ccccc2)CC3C(F)(F)F)sc2c1CCCC2` (stereo unspecified), the inhibition was -7.48%.

Turning to `CC1=NNC(=O)C1Cc1c(Cl)cccc1Cl` (stereo unspecified), the inhibition is 9.3%.

On to `C=CCOc1c(CNn2cn[nH]c2=S)cccc1OC`, for which the inhibition was -9.2%.

`CCN(Cc1ccncc1)C(=O)c1cccc(S(=O)(=O)N2CCOCC2)c1`: the inhibition is -5.08%.

In the case of `COc1ccccc1-n1c(=S)[nH]c2c(sc(=S)n2-c2ccc(C)cc2C)c1=O`, the inhibition is 0.762%.

Take `OCCC#Cc1ccc(N2C(c3ccsc3)=Cc3ccc(F)cc3C2c2c[nH]c3ccccc23)cc1` (stereo unspecified): the inhibition is 10.6%.

For the compound `N#C/C(=C\c1ccccc1)c1n[nH]c(Cn2cncn2)n1`, the inhibition was -5.28%.

Regarding `CC(=O)C[C@@H]1OC[C@H](CO)N1S(=O)(=O)c1ccc(C)cc1`, the inhibition was 3.35%.

With `O=[N+]([O-])c1c(NCCO)cc(Sc2nc3ccccc3s2)c2nonc12`, the inhibition is 51.4% (active).

On to `COc1ccccc1C(c1nnnn1C(C)(C)C)N1CCN(Cc2ccccc2)CC1` (stereo unspecified), for which the inhibition is -27.6%.

Consider `COc1ccccc1-c1cc2nc(NCc3cccc(Cl)c3)ccn2n1`, for which the inhibition was 4.55%.

With `CCOC(=O)N1CCN(C(=O)COC(=O)c2cccc(S(C)(=O)=O)c2)CC1`, the inhibition was -8.93%.

As for `CCC1SC(CC)C(=O)N(CC(=O)NC2CCCCC2)C1=O` (stereo unspecified), the inhibition is -0.813%.

Consider `COCCNC(=S)c1ccc(OC)cc1`, for which the inhibition is -12.7%.

With `COc1ccc(-c2c(-c3ccc(OC)cc3O)nc(C)nc2C(F)(F)F)cc1`, the inhibition is 14.5%.

As for `CCOc1ccc(C(C)=O)cc1COC(=O)c1cnc(Cl)c(Cl)c1`, the inhibition was 43.3% (active).

With `CCn1c(C)c(C)c2cc(C(=O)N3CCN(c4cccc(C)c4C)CC3)ccc21`, the inhibition is 15.1%.

Turning to `O=C(COc1ccc(Cl)cc1[N+](=O)[O-])N1CCCCC1`, the inhibition is 5.52%.

`COc1ccccc1N1CCN(C(=O)c2cc(=O)c3cc(C)cc(C)c3o2)CC1`: the inhibition was 72.9% (active).

With `Cn1c(NC(=O)c2ccco2)c(-c2ccccc2Cl)c(=O)c2ccccc21`, the inhibition is 2.45%.

Regarding `O=C(O)C1C2C=CC(C2)C1C(=O)NCc1ccccc1` (stereo unspecified), the inhibition was -5.43%.

As to `CC(=O)Nc1ccc(SCC(=O)Nc2ccccc2Oc2ccccc2)cc1`, the inhibition is 6.4%.

In the case of `COc1ccc(C(=O)NC2CCN(C(=O)Nc3ccc(F)cc3)CC2)cc1`, the inhibition was -4.2%.

Regarding `CN(C)c1nc(=Nc2cccc(Cl)c2)ss1`, the inhibition is 1.94%.

In the case of `COc1ccc(CN2C(=O)CN=C2Nc2ccc(C)cc2C)cc1`, the inhibition was -8.98%.

For `CCOc1ccc(-c2noc(CCC(=O)NC3CCCC3)n2)cc1OC`, the inhibition is 8.53%.

In the case of `CCCCC/C=C/C1=CC(=O)C[C@H](c2ccc(Cl)cc2)C1`, the inhibition was 4.95%.

With `Cc1cccc(CS(=O)(=O)c2ncc(Cl)c(C(=O)Nc3ccc(F)cc3)n2)c1`, the inhibition was 30.8%.

In the case of `CCc1nccn1S(=O)(=O)c1cccc([N+](=O)[O-])c1`, the inhibition was 2.08%.

Take `O=C(COc1ccc2ccccc2c1)N1CCN(C(=O)c2cccs2)CC1`: the inhibition is 79.7% (active).

Take `CCCc1ccc(OCC(O)CN2CCN(C(=O)OCC)CC2)cc1` (stereo unspecified): the inhibition was 22.6%.

For the compound `CCCCCCCCN1C(=O)[C@H](CC(=O)NCC23CC4CC(CC(C4)C2)C3)C[C@@]2(C(=O)OC)CCCCC=C12`, the inhibition is 8.12%.

With `CCN(CC)CCNc1nc(-c2ccc(OC(F)F)cc2)c(C)s1`, the inhibition was 7.54%.

For the compound `CCOC(=O)N1CCN(C(=O)CSc2ccc(Cl)cc2)CC1`, the inhibition was 84.7% (active).

Take `Fc1ccc(Cn2nnnc2C(c2cccs2)N2CCCCCC2)cc1` (stereo unspecified): the inhibition was 6.98%.

In the case of `CN(C)C(=O)c1cccc(-c2cnc3sc(NCc4ccc5c(c4)OCO5)nn23)c1`, the inhibition was -1.54%.

As to `O=C(Nc1cc2c3c(c1)CC(=O)N3CCC2)c1ccccc1F`, the inhibition is -3.38%.

For `O=C(/C=C/c1cccc([N+](=O)[O-])c1)OCC(=O)N1CCOCC1`, the inhibition is 1.92%.

With `CSc1nnc(CNC(=O)c2ccccc2)n1-c1ccc(F)cc1`, the inhibition is -8.06%.

For `CCCCOCCCNC(=O)C[C@@H]1C[C@@]2(C(=O)OCC)CCCC=C2N(CCC2=CCCCC2)C1=O`, the inhibition was 1.45%.

Take `COc1ccc(Br)cc1CN(C)C(=O)C1CC(=O)N(C2CCCC2)C1` (stereo unspecified): the inhibition is 7.14%.

For the compound `CCCCn1nnnc1C(c1cc2ccccc2o1)N(C)Cc1ccc(Cl)c(Cl)c1` (stereo unspecified), the inhibition is 15.8%.

With `Cn1cc[n+](C)c1COc1ccc(C=O)cc1`, the inhibition is -3.22%.

As for `Cn1nnnc1SCC(=O)N1CCN(C(c2ccccc2)c2ccccc2)CC1`, the inhibition is 36.1%.

Regarding `CCCCN=C1C([N+](=O)[O-])=CC=C2C1=NC1(CCCCC1)N2O`, the inhibition was 68.4% (active).

Turning to `Cc1nc2ccc(C(=O)N3CCN(c4ccccc4)CC3)cc2s1`, the inhibition is 65.3% (active).

For `COc1ccccc1CCNC(=O)C1CCN(C(=O)/C=C/c2ccccc2)CC1`, the inhibition is 86.2% (active).

Regarding `COc1ccc(N(CC(=O)Nc2cc(OC)ccc2OC)S(=O)(=O)c2c(C)noc2C)cc1`, the inhibition was 65.5% (active).

As to `Cc1ccc(NC(=O)C2CCC(C(C)(C)C)CC2)cc1S(=O)(=O)N1CCOCC1` (stereo unspecified), the inhibition is -1.74%.

Turning to `COC1=CC(=O)OC(C)(c2ccccc2)C1` (stereo unspecified), the inhibition is -4.31%.

Consider `CCN1CCN(C(=O)CSc2ccc(C)cc2)CC1`, for which the inhibition is 70.3% (active).

Take `CCCC(C(=O)N1CCOCC1)N1C(=O)C2C3C=CC(C3)C2C1=O` (stereo unspecified): the inhibition was -18.5%.

Take `COc1ccccc1CC1(C)C(=O)Nc2ccc(OC(F)(F)F)cc21` (stereo unspecified): the inhibition was 3.59%.

Regarding `C/C(Cl)=C\Cn1c(Nc2cccc(C)c2)nc2c1c(=O)n(C)c(=O)n2C`, the inhibition was 22.8%.
